SMILES strings stand for the structures. Active and inactive are the calls of the source. How the source made its calls: active means hit-call score of the fitted dose curve at least 0.9, where 1 is the maximum; inactive means score below 0.9.

Chain of human Flt-1 (VEGFR1) (FLT1) Receptor Tyrosine Kinase, FLT1 (gene 2321) (P17948 whole entry, looked up): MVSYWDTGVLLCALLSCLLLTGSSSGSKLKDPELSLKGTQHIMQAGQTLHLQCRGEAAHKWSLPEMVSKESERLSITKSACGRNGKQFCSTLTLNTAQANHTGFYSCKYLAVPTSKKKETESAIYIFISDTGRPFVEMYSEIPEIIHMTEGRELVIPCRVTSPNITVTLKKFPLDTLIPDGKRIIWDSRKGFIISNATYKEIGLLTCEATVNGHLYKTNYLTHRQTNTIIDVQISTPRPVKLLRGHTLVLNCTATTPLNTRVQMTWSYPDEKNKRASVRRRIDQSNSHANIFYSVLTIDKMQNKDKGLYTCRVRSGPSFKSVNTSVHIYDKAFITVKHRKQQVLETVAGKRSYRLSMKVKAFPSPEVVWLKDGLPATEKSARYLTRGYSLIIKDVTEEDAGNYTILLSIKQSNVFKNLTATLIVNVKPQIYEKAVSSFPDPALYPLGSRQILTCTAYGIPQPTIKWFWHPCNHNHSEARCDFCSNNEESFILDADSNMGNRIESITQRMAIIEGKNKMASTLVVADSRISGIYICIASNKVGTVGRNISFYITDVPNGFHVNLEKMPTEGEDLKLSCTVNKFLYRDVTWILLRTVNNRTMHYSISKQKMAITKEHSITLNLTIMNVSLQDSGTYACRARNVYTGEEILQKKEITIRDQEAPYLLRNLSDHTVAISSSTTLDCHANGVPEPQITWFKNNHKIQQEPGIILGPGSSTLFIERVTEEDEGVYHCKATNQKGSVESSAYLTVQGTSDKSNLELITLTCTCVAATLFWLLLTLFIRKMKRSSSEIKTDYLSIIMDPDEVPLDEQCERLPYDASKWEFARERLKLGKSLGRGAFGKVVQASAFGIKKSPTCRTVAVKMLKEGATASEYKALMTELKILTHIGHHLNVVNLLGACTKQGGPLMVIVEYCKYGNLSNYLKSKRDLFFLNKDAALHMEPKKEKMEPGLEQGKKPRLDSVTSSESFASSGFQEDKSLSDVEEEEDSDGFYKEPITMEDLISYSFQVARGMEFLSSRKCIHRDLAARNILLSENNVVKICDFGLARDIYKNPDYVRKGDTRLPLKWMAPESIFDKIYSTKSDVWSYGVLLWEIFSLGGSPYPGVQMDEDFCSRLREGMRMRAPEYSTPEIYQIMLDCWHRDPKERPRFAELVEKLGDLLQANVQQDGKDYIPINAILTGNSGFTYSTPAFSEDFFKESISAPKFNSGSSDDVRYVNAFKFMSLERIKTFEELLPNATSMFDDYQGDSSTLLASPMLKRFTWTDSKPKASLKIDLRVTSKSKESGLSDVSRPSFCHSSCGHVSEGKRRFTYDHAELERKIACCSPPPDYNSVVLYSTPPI

The assay addresses human Flt-1 (VEGFR1) (FLT1) Receptor Tyrosine Kinase, FLT1 (gene 2321) (UniProt P17948). As to the kind of experiment: ERF_FR_ENZ_hFLT1: Eurofins (ERF) Enzymatic Radiometric [Km ATP] KinaseProfiler LeadHunter Assay for human Flt-1 (VEGFR1) (FLT1) Receptor Tyrosine Kinase. On the procedure: ERF_FR_ENZ_hFLT1 is a biochemical, single-readout assay that uses extracted gene-proteins in a cell-free assay. Measurements were taken 0.25 hour after chemical dosing in a 96-well plate. See Flt-1 (VEGFR1) Human RTK Kinase Enzymatic LANCE Assay [Km ATP], Cerep.ERF_FR_ENZ_hFLT1 is an assay component calculated from the ERF_FR_ENZ_hFLT1 assay. It is designed to measure enzyme activity using a type of enzyme reporter as detected by fluorescence intensity with LANCE technology.Data from the assay component ERF_FR_ENZ_hFLT1 was analyzed at the assay endpoint, ERF_FR_ENZ_hFLT1, in the positive analysis fitting direction relative to DMSO as the negative control and baseline of activity. Using a type of enzyme reporter, loss-of-signal activity can be used to understand changes in enzymatic activity as they relate to gene FLT1. To generalize the intended target to other relatable targets, this assay endpoint is annotated to the kinase intended target family, where the subfamily is receptor tyrosine kinase.
Flt1 (h) is incubated with 8 mM MOPS pH 7.0, 0.2 mM EDTA, 250 uM […], 10 mM MgAcetate and [g- 33P]-ATP (specific activity and concentration as required). The reaction is initiated by the addition of the Mg/ATP mix. After incubation for 40 minutes at room temperature, the reaction is stopped by the addition of phosphoric acid to a concentration of 0.5%. […]
`O=C(/C=C/c1ccc(O)cc1)CC(=O)/C=C/c1ccc(O)cc1`: the outcome was inactive.

Values taken from PubChem BioAssay AID2284087 (EPA ToxCast).
